Laboratory results as given in the supplement of paper PMC11417369.
± gives the standard deviation of the averaged measurements. The full ranking holds about 25,000 sequences; the median of “ln(normalized median fluorescence intensity)” is about 8.6, and the highest 2% start at about 10. The full list was thinned out, with the highest values kept by preference.

Test system: PfAP2-EXP AP2 domain (GST-tagged)
Assay: gcPBM binding intensity (ln(normalized median fluorescence intensity)); higher = stronger DNA binding
Method in brief: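 An Agilent 4 × 180k array carrying primer-extended double-stranded 36-bp intergenic genomic probes and negative controls received GST-tagged P. falciparum DNA-binding domains expressed in E. coli, about 25 μg on average, for 1 h. The binding buffer contained 1× PBS, 1% milk, 0.2 mg/ml BSA, 0.5% salmon testes DNA and 0.03% Triton X-100. Binding intensity is the top Masliner-normalised natural-log median intensity across replicate spots of either probe orientation, read after Alexa488 anti-GST antibody staining and a 488 nm scan.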

Sequence	gcPBM binding intensity (ln)
TCGTCACTTTAATATTGTACATATATATATATATAT [XGTACX_site8046]	10.3 ± 0.13
ATATTCATATATTTACGTACATACATTTATATATTT [XGTACX_site7644]	8.85 ± 0.37
TATTACATTGTTGAATGTACTCATTTAAAATTTATA [XGTACX_site7987]	8.34 ± 0.38
ATATAGAATGTTTACACACGCAATAAATATATATAT [CACACA_site217]	9.27 ± 0.13
TATTAAATATTGTAATGTACATATATAATATAATAT [XGTACX_site1809]	8.53 ± 0.17
TAAAAATTACTATATGAACACACATGATTAGATATA [CACACA_site9012]	8.43 ± 0.49
TATATATTTATATATGCATGTACATTTTTATTTATT [TGCATGCA_site1048]	8.82 ± 0.25
TACAAAAAAAGATGATGTACAATGAAAAATAAGAAA [XGTACX_site5840]	9.18 ± 0.37
AGTTGGATACGAAGATGTACAATAATAATAATTAAG [XGTACX_site3561]	8.9 ± 0.35
CCTTGATATATATAAAGTACATATATATATATATAT [XGTACX_site4325]	10.2 ± 0.24
ACATATTAATTATTATGACATACATATCAGTTATTA [TGCATGCA_negctrl_site126]	8.38 ± 0.27
ATTTATTTTATTTTCACACACAAAAATAAATATCCG [CACACA_site2414]	8.44 ± 0.44
TAATATTTTTTGTGTACACATATATATATATATATA [CACACA_site5504]	10.2 ± 0.53
AATATAAACACAAACACACACATATAGATTTATATA [CACACA_site6263]	8.55 ± 0.38
ATTTTAGGAAAAAAAAGTACATATAATTTTTTATAT [XGTACX_site6954]	8.19 ± 0.31
TACACAAGCGGACACACACACATATATATATATATA [CACACA_site4832]	10.3 ± 0.13
TACATATACAGACACACACACACACCCCCACAAAAA [CACACA_site495]	9.88 ± 0.52
ATATATATATATGTGTGTACTTAAAAATATAATGCA [XGTACX_site7753]	10.2 ± 0.14
ATTTTGGAAATAATATGTACATATACATAATATATA [XGTACX_site4177]	8.36 ± 0.29
ATTCTACCACGCGATATACACACTTGTAGACATCTT [CACACA_site188]	8.97 ± 0.49
TAACAAGGTTTATATGCATGCAAACATAACCAAAAA [TGCATGCA_site824]	9.96 ± 0.23
AATACTATTATTATTGCACACTTATTATCCCTCGGA [CACACA_site4262]	8.65 ± 0.28
AAAAAAAAATTATTCACACATATATATATATATATA [CACACA_site5579]	10.2 ± 0.33
ATGATTTGTCTGAAATGTACATATATATATATATAT [XGTACX_site5247]	10.3 ± 0.47
AATAATGTATGAAATAAACACACAAGTAAGTACATA [CACACA_site8776]	8.85 ± 0.39
ATATAAATAAAGAAATATATATATATATATATATAT [GTGCAC_negctrl_site668]	10.2 ± 0.88
TCATAAATATGAAAAAGTACAAAGGTAGATTTTGAA [XGTACX_site4535]	8.48 ± 0.3
